Data on 33 compounds can be found in PubChem BioAssay (NCATS).

Molecules are shown by their SMILES. Results filed as inconclusive are left out. Calls of active or inactive are those of the source. Calls follow the shape of the dose curve; as a rule, active = well fitted curve in the direction sought with a large enough effect; inconclusive = small, poorly fitted or top-dose-only effect, or another doubt; inactive = no such curve, though single readings can be large; an effect the other way counts as inactive or inconclusive.
Also: nearly all actives have a fitted effect of over 35% in size.
Potency is read from the fitted curve at half-maximal effect.

One assay can be described thus: Quantitative High-Throughput drug screen in 47 multiple myeloma cell lines against the NCATS MIPE library collection: MMM1_PLB cell viability assay (AID 1918976). The settings on record: MMM1 myeloma cells viability, CellTiter-Glo, 48 h; series mostly up to 45.8 µM; viability (% of control): at the top concentration. The essentials: (§1)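 ATP-based luminescence (CellTiter-Glo, 5 min RT incubation) quantified surviving cells following two days' treatment with MIPE 4.0 agents at 37 °C, 5% CO2.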
In general terms: ATP-based viability assays read luminescence as a measure of living cells.
`Clc1ccccc1C(c1ccccc1)(c1ccccc1)n1ccnc1`: the Potency was 23.5 µM (active).
As to `Clc1ccc2c(c1)C(N1CCNCC1)=Nc1ccccc1O2`, the Potency is 16.6 µM (active).
Consider `CCOC(=O)C(C)(C)Oc1ccc(Cl)cc1`, for which the Potency is 7.43 µM (active).
On to `CC(C)(Oc1ccc(C2CC2(Cl)Cl)cc1)C(=O)O` (stereo unspecified), for which the “viability (% of control)” value was 110% [at 92.2 µM] (inactive).
For the compound `CCOC(=O)c1ncn2c1CN(C)C(=O)c1cc(F)ccc1-2`, the Potency is 6.62 µM (active).
On the same count and under the same terms, for `C[C@@H]1CC(=O)NN=C1c1ccc(NN=C(C#N)C#N)cc1` the value was 18.7 µM (active).
As to `NC12CC3CC(CC(C3)C1)C2`, the “viability (% of control)” value was 131% (inactive).
As for `OCCN(CCO)c1nc(N2CCCCC2)c2nc(N(CCO)CCO)nc(N3CCCCC3)c2n1`, the Potency was 23.5 µM (active).
The same measure, in the same setting: for `CN(Cc1cnc2nc(N)nc(N)c2n1)c1ccc(C(=O)N[C@@H](CCC(=O)O)C(=O)O)cc1` the value was 18.7 µM (active); for `NS(=O)(=O)c1cc2c(cc1Cl)NCNS2(=O)=O`, 16.6 µM (active).
`CC(CCc1ccc(O)cc1)NCCc1ccc(O)c(O)c1` (stereo unspecified): the Potency is 10.5 µM (active).
`O=C1Cc2cc(CCN3CCN(c4nsc5ccccc45)CC3)c(Cl)cc2N1`: the Potency was 23.5 µM (active).
Consider `COc1cc2nc(N3CCN(C(=O)C4COc5ccccc5O4)CC3)nc(N)c2cc1OC` (stereo unspecified), for which the Potency is 20.9 µM (active).

A further assay in a line: Quantitative High-Throughput drug screen in 47 multiple myeloma cell lines against the NCATS MIPE library collection: NCIH929_DSMZ cell viability assay (AID 1918978). The settings on record: NCI-H929 myeloma viability, CellTiter-Glo ATP, 48 h; series mostly up to 45.8 µM; viability, % of control: at the top concentration. In short, it runs like this: as §1
In the case of `CN1CCC(=C2c3ccccc3C=Cc3ccccc32)CC1`, the Potency was 5.9 µM (active).
Same read-out and setting: for `Cc1cn([C@H]2C[C@H](N=[N+]=[N-])[C@@H](CO)O2)c(=O)[nH]c1=O` the value was 23.5 µM (active); for `COc1ccc2c(c1)c(CC(=O)O)c(C)n2C(=O)c1ccc(Cl)cc1`, 18.7 µM (active).
With `CCCNCC(O)COc1ccccc1C(=O)CCc1ccccc1` (stereo unspecified), the “viability, % of control” value is 91% (inactive).
Turning to `Clc1ccc2c(c1)C(N1CCNCC1)=Nc1ccccc1O2`, the Potency was 20.9 µM (active).
With `CCOC(=O)C(C)(C)Oc1ccc(Cl)cc1`, the “viability, % of control” value was 118% (inactive).
The same measure, in the same setting: next, `Nc1c2c(nc3ccccc13)CCCC2`: 108% (inactive); `CC(C)(Oc1ccc(C2CC2(Cl)Cl)cc1)C(=O)O` (stereo unspecified): 105% [at 92.2 µM] (inactive); `CCOC(=O)c1ncn2c1CN(C)C(=O)c1cc(F)ccc1-2`: 109% (inactive).
Same read-out and setting: for `Clc1ccc2nsnc2c1NC1=NCCN1` the value was 125% (inactive).
As to `COc1cc2nc(N3CCN(C(=O)c4ccco4)CC3)nc(N)c2cc1OC`, the Potency is 8.33 µM (active).
Regarding `Cc1cc(C(C)(C)C)c(O)c(C)c1CC1=NCCN1`, the “viability, % of control” value is 119% (inactive).
Regarding `Cc1cnc(C(=O)NCCc2ccc(S(=O)(=O)NC(=O)NC3CCCCC3)cc2)cn1`, the “viability, % of control” value was 94.5% (inactive).
The same measure, in the same setting: next, `CC(C)Cc1ccc(C(C)C(=O)O)cc1` (stereo unspecified): 94.6% [at 23.2 µM] (inactive).
Turning to `C[C@@H]1CC(=O)NN=C1c1ccc(NN=C(C#N)C#N)cc1`, the Potency was 20.9 µM (active).
On the same count and under the same terms, next, `NC12CC3CC(CC(C3)C1)C2`: 16.6 µM (active).
In the case of `CC(COc1ccccc1)N(CCCl)Cc1ccccc1` (stereo unspecified), the “viability, % of control” value was 113% (inactive).
Same read-out and setting: next, `Cn1c(=O)c2c(ncn2C)n(C)c1=O`: 115% (inactive).
For the compound `O=c1c(O)c(-c2ccc(O)c(O)c2)oc2cc(O)cc(O)c12`, the Potency is 7.43 µM (active).
Consider `CN(Cc1cnc2nc(N)nc(N)c2n1)c1ccc(C(=O)N[C@@H](CCC(=O)O)C(=O)O)cc1`, for which the Potency is 2.35 µM (active).
On to `NS(=O)(=O)c1cc2c(cc1Cl)NCNS2(=O)=O`, for which the “viability, % of control” value is 103% (inactive).
Still for that read-out and setting: for `COc1cc2nc(N(C)CCCNC(=O)C3CCCO3)nc(N)c2cc1OC` (stereo unspecified) the value was 99.3% (inactive); for `NC(=O)OCC(COC(N)=O)c1ccccc1`, 101% (inactive).
Turning to `O=C1Cc2cc(CCN3CCN(c4nsc5ccccc45)CC3)c(Cl)cc2N1`, the Potency is 23.5 µM (active).
Consider `COc1cc2nc(N3CCN(C(=O)C4COc5ccccc5O4)CC3)nc(N)c2cc1OC` (stereo unspecified), for which the Potency is 23.5 µM (active).

Another assay can be described thus: Quantitative High-Throughput drug screen in 47 multiple myeloma cell lines against the NCATS MIPE library collection: OCIMY1_PLB cell viability assay (AID 1918979).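 As to viability: 100% = DMSO-only wells and 0% = cell-free media-only wells.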 The settings on record: OCI-MY1 myeloma viability, CellTiter-Glo ATP, 48 h; series mostly up to 45.8 µM; viability: at the top concentration. The essentials:
as §1
`COc1ccc2c(c1)c(CC(=O)O)c(C)n2C(=O)c1ccc(Cl)cc1`: the viability (as a rule, a read-out of living cells in per cent, often relative to untreated cells) is 107% (inactive).
On to `Clc1ccccc1C(c1ccccc1)(c1ccccc1)n1ccnc1`, for which the “viability” value is 99.8% (inactive).
Still for that read-out and setting: next, `Clc1ccc2c(c1)C(N1CCNCC1)=Nc1ccccc1O2`: 92.2% (inactive); `CCOC(=O)C(C)(C)Oc1ccc(Cl)cc1`: 130% (inactive); `Nc1c2c(nc3ccccc13)CCCC2`: 98% (inactive).
In the case of `O=C(CCCN1CCC(O)(c2ccc(Cl)cc2)CC1)c1ccc(F)cc1`, the “viability” value was 88.9% (inactive).
On the same count and under the same terms, next, `CC(C)(Oc1ccc(C2CC2(Cl)Cl)cc1)C(=O)O` (stereo unspecified): 114% [at 92.2 µM] (inactive).
As for `CCOC(=O)c1ncn2c1CN(C)C(=O)c1cc(F)ccc1-2`, the “viability” value is 98.7% (inactive).
On the same count and under the same terms, next, `O=c1c(-c2ccc(O)cc2)coc2cc(O)cc(O)c12`: 102% (inactive).
With `Clc1ccc2nsnc2c1NC1=NCCN1`, the “viability” value is 115% (inactive).
The same measure, in the same setting: for `Cc1cc(C(C)(C)C)c(O)c(C)c1CC1=NCCN1` the value was 112% (inactive); for `Cc1cnc(C(=O)NCCc2ccc(S(=O)(=O)NC(=O)NC3CCCCC3)cc2)cn1`, 117% (inactive).
Consider `CC(C)Cc1ccc(C(C)C(=O)O)cc1` (stereo unspecified), for which the “viability” value is 129% [at 23.2 µM] (inactive).
Regarding `C[C@@H]1CC(=O)NN=C1c1ccc(NN=C(C#N)C#N)cc1`, the Potency was 23.5 µM (active).
`CC12CC3CC(C)(C1)CC(N)(C3)C2`: the “viability” value is 128% (inactive).
Same read-out and setting: next, `Cc1ccc(-c2cc(C(F)(F)F)nn2-c2ccc(S(N)(=O)=O)cc2)cc1`: 103% (inactive); `Cn1c(=O)c2c(ncn2C)n(C)c1=O`: 98.5% (inactive).
`CN(Cc1cnc2nc(N)nc(N)c2n1)c1ccc(C(=O)N[C@@H](CCC(=O)O)C(=O)O)cc1`: the Potency was 4.18 µM (active).
With `NS(=O)(=O)c1cc2c(cc1Cl)NCNS2(=O)=O`, the “viability” value was 109% (inactive).
The same measure, in the same setting: for `CCOC(=O)Nc1ccc(NCc2ccc(F)cc2)nc1N` the value was 128% (inactive).
For the compound `CC(CCc1ccc(O)cc1)NCCc1ccc(O)c(O)c1` (stereo unspecified), the Potency was 18.7 µM (active).
Take `NC(=O)OCC(COC(N)=O)c1ccccc1`: the “viability” value is 108% (inactive).
For `O=C1Cc2cc(CCN3CCN(c4nsc5ccccc45)CC3)c(Cl)cc2N1`, the Potency was 20.9 µM (active).
